Records with an inconclusive call do not appear. Active and inactive are the calls of the source. How the source made its calls, unless noted: active means hit-call score of the fitted dose curve at least 0.9, where 1 is the maximum; inconclusive means response in the unintended direction; inactive means score below 0.9.
Columns and labels:
[1] = molecular target: Glucocorticoid receptor (Homo sapiens) (UniProt P04150); assay: ATG_GR_TRANS: Attagene TRANS-FACTORIAL HepG2 Assay for human Glucocorticoid Receptor (GR) (AID 2282978); conditions: HepG2 Attagene TRANS GR reporter, mRNA transcription;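 further: activators score as hits since higher reporter transcript over DMSO is fitted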
Procedure, shortened: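 Fluorescent capillary-electrophoresis quantitation of reporter mRNA is the readout, taken 24 h after dosing human HepG2 cells carrying transiently transfected GAL4-UAS reporter units activated by chimeric NR-GAL4 fusions; activity scored as induction over DMSO.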

[2] = molecular target: Oxysterols receptor LXR-alpha (Homo sapiens) (UniProt Q13133); assay: ATG_LXRa_TRANS: Attagene TRANS-FACTORIAL HepG2 Assay for human Liver X Receptor alpha (LXRa) (AID 2282980); conditions: HepG2 Attagene TRANS reporter, LXRa transactivation
Procedure, shortened: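 Transient HepG2 transfectants, 24 h dosing, RT-PCR/CE mRNA reporter quantitation; gain-of-signal vs DMSO.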

[3] = molecular target: Hepatocyte nuclear factor 4-alpha (Homo sapiens) (UniProt P41235); assay: ATG_HNF4a_TRANS: Attagene TRANS-FACTORIAL HepG2 Assay for human Hepatocyte Nuclear Factor 4 alpha (HNF4a) (AID 2282982); conditions: HepG2 HNF4a transactivation reporter, mRNA readout
Procedure, shortened: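 Transfected HepG2 reporter cells are dosed for 24 h; reporter RNA is reverse-transcribed, amplified, fluorescently labelled and HpaI-digested before CE sizing. Positive-direction fit against DMSO.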

[4] = ATG_M_06_TRANS: Attagene TRANS-FACTORIAL HepG2 Assay for M06 Transcription Factor (Internal Marker) (AID 2282983); conditions: HepG2 Attagene TRANS M06 internal marker reporter
Procedure, shortened: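 Measured by capillary electrophoresis of fluorescently labelled RT-PCR products, this endpoint reflects reporter mRNA in HepG2 cells harbouring exogenous NR-GAL4 reporter constructs after 24 h exposure, with DMSO as baseline.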

[5] = ATG_M_32_TRANS: Attagene TRANS-FACTORIAL HepG2 Assay for M32 Transcription Factor (Internal Marker) (AID 2282984); conditions: HepG2 Attagene TRANS M32 internal marker reporter
Procedure, shortened: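 Using transiently transfected HepG2 cells exposed to test chemicals for 24 h, reporter transcripts are converted to labelled cDNA fragments and quantified by capillary electrophoresis. DMSO defines the activity baseline.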

[6] = molecular target: Nuclear receptor subfamily 4 group A member 2 (Homo sapiens) (UniProt P43354); assay: ATG_NURR1_TRANS: Attagene TRANS-FACTORIAL HepG2 Assay for human Nuclear Receptor Related Protein 1 (NURR1) (AID 2282985); conditions: HepG2 Attagene TRANS reporter, mRNA readout
Procedure, shortened: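 Cells: HepG2, transiently transfected. Exposure: 24 h. Detection: fluorescence of labelled RT-PCR products separated by capillary electrophoresis; upward fit versus DMSO.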

[7] = molecular target: Transcriptional activator Myb (Homo sapiens) (UniProt P10242); assay: ATG_Myb_CIS: Attagene CIS-FACTORIAL HepG2 Assay for human Myeloblastosis (Myb) Proto-Oncogene Transcription Factor (AID 2282986; active means hit-call score of the fitted dose curve at least 0.9, where 1 is the maximum; inactive means score below 0.9); conditions: HepG2 Attagene CIS-FACTORIAL Myb reporter transcription; actives raise or lower the signal
Procedure, shortened: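 Reporter transcript levels, quantified by fluorescent RT-PCR and capillary electrophoresis, serve as the read-out. Transfected HepG2 cells carrying cis-promoter reporter units are dosed for 24 hours, and curves are fitted bidirectionally against DMSO controls.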

[8] = molecular target: Oxysterols receptor LXR-beta (Homo sapiens) (UniProt P55055); assay: ATG_LXRb_TRANS: Attagene TRANS-FACTORIAL HepG2 Assay for human Liver X Receptor beta (LXRb) (AID 2282981); conditions: HepG2 Attagene TRANS GAL4-LXRb reporter, mRNA
Procedure, shortened: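 Cells: HepG2, transiently transfected with GAL4-UAS reporter units plus LXRb-Gal4 fusion. Treatment: 24 h. Detection: reporter mRNA by RT-PCR, 6-FAM labelling, HpaI digestion, capillary electrophoresis.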

[9] = molecular target: Bile acid receptor (Homo sapiens) (UniProt Q96RI1); assay: ATG_FXR_TRANS: Attagene TRANS-FACTORIAL HepG2 Assay for Farnesoid X Receptor (FXR) (AID 2282979); conditions: HepG2 Attagene TRANS FXR-GAL4 reporter transcription;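 further: hits raise reporter mRNA above DMSO so AC50 marks FXR activation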
Procedure, shortened: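 Chimeric FXR-GAL4 activity in transiently transfected human HepG2 liver cells is scored as induction of reporter mRNA after 24 h of dosing. Detection uses RT-PCR with fluorescent labelling and capillary electrophoresis, with DMSO serving as baseline.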

Measured: AC50

Sequence of Glucocorticoid receptor (Homo sapiens) (P04150 whole entry, looked up, the tested form may be a part): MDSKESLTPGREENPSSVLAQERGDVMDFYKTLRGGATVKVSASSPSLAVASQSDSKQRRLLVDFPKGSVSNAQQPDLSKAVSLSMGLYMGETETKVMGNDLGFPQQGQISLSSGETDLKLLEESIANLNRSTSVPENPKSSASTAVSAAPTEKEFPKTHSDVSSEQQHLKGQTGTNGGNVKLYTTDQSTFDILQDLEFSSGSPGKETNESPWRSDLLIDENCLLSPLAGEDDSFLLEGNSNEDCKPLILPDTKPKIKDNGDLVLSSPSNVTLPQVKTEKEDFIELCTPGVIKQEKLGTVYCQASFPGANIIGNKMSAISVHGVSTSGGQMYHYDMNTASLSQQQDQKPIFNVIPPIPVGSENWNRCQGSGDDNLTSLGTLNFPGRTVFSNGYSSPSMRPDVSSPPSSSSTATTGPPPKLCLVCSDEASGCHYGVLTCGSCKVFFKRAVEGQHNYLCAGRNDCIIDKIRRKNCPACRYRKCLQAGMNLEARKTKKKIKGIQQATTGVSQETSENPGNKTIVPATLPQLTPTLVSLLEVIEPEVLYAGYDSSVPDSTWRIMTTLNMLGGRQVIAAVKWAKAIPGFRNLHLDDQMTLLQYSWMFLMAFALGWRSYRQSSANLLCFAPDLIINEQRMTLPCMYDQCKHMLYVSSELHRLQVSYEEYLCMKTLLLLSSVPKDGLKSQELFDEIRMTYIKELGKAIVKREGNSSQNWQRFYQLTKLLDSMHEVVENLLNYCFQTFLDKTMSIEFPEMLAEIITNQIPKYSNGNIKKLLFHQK
Sequence of Hepatocyte nuclear factor 4-alpha (Homo sapiens) (P41235 whole entry, looked up): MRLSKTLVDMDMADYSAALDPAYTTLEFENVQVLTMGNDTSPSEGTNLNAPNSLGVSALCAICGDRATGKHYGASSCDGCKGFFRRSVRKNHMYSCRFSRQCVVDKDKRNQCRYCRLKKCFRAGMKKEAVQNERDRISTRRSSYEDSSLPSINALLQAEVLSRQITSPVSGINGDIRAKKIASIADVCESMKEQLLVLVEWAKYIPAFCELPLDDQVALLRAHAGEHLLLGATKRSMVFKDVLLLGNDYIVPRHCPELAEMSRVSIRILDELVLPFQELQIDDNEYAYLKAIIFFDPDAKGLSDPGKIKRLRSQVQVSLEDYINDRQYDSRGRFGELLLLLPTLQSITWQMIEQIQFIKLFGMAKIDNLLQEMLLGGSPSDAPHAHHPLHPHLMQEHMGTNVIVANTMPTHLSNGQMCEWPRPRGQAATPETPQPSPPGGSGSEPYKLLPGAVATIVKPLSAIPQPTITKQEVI
Sequence of Oxysterols receptor LXR-alpha (Homo sapiens) (Q13133 whole entry, looked up): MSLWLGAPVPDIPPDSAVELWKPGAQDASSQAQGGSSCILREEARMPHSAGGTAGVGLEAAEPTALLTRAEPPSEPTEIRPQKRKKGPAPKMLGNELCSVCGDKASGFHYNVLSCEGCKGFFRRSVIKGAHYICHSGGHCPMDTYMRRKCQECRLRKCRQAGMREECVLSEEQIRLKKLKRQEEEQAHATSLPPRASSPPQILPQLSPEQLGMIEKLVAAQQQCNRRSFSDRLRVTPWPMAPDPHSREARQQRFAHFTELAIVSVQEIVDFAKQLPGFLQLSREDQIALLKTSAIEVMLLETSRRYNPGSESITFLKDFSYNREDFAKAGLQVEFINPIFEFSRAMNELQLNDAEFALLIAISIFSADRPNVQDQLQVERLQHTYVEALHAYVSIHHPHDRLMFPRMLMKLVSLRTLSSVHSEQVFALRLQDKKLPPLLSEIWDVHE
Sequence of Bile acid receptor (Homo sapiens) (Q96RI1 whole entry, looked up, the tested form may be a part): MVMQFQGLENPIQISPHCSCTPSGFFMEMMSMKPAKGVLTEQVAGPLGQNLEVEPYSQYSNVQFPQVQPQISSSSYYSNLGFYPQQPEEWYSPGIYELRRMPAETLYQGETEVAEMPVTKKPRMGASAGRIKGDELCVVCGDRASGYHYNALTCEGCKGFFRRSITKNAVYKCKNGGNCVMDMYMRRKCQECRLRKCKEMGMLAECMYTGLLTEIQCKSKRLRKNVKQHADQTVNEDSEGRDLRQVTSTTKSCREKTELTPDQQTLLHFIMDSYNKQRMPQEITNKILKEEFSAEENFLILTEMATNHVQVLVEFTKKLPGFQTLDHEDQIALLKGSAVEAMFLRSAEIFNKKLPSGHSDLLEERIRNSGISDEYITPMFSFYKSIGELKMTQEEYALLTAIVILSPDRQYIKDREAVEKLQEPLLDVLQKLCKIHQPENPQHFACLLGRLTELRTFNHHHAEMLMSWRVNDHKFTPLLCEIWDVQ
Sequence of Transcriptional activator Myb (Homo sapiens) (P10242 whole entry, looked up): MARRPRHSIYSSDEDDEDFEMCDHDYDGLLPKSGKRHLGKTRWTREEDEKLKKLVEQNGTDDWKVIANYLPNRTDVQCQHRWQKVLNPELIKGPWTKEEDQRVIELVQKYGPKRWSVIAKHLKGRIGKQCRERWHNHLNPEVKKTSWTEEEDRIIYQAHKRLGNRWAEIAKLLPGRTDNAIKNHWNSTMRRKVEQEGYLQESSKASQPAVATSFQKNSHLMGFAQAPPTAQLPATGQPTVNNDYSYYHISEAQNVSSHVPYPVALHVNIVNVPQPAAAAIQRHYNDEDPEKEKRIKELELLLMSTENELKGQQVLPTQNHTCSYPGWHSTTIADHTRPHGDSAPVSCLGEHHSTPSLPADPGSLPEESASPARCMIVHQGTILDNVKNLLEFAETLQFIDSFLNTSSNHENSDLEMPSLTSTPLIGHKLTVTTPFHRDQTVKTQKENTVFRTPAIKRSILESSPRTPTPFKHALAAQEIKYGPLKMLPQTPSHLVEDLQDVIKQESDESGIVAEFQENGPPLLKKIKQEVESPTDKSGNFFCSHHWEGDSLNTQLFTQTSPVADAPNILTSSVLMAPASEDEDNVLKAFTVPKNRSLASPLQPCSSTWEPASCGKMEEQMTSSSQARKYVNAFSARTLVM
Sequence of Nuclear receptor subfamily 4 group A member 2 (Homo sapiens) (P43354 whole entry, looked up): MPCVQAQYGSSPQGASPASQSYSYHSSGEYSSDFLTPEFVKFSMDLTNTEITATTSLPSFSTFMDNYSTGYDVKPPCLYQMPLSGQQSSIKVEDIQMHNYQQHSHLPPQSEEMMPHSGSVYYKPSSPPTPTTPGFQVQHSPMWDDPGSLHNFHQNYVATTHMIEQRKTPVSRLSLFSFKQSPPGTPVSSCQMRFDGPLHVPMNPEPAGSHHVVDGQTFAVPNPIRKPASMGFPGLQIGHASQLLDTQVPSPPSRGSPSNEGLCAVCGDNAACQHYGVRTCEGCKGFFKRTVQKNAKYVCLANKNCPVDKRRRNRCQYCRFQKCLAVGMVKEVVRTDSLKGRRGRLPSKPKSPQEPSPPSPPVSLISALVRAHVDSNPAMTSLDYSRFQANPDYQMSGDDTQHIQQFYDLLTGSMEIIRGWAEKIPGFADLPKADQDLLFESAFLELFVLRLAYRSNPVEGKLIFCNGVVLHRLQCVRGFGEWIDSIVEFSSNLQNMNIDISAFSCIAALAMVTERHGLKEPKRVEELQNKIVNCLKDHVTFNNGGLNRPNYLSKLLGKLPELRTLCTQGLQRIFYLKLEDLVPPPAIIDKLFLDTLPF
Sequence of Oxysterols receptor LXR-beta (Homo sapiens) (P55055 whole entry, looked up, the tested form may be a part): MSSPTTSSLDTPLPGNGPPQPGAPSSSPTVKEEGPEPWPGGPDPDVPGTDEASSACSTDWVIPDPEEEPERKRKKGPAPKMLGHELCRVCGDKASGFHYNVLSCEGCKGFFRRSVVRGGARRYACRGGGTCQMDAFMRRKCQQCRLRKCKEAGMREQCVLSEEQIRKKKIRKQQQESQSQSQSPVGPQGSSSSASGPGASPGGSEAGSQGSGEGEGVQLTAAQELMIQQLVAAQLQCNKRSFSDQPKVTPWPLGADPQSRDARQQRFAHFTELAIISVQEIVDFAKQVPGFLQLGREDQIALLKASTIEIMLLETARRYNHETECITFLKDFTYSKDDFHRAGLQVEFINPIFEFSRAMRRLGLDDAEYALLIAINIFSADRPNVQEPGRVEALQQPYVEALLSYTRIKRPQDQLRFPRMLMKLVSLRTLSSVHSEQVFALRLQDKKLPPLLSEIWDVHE

CC(C)=CCCC(C)CCOC(=O)C(C)C (stereo not given)
not listed: [8] | [9]
inactive: all other assays above

CCCCNc1ccccc1
inactive: [2] | [3] | [5] | [6] | [7]

Nc1ccc(Oc2cccc(Oc3ccc(N)cc3)c2)cc1
active: [3] 160 µM
inactive: [1] | [4] | [5]

FC(F)(Br)C(F)(F)C(F)(F)C(F)(F)C(F)(F)C(F)(F)Br
not listed: [3] | [9]
inactive: all other assays above

C=C(C)C(=O)OCCC(F)(F)C(F)(F)C(F)(F)C(F)(F)C(F)(C(F)(F)F)C(F)(F)F
inactive: [1] | [2] | [8] | [4] | [7]

FC(F)(F)C(F)(F)C(F)(F)C(F)(F)C(F)(F)CCI
not listed: [3] | [4] | [9]
inactive: all other assays above

FC(F)(F)C(F)(F)C(F)(F)C(F)(F)C(F)(F)C(F)(F)CC1CO1 (stereo not given)
inactive: [1] | [2] | [5] | [7]

O=S(=O)(O)c1ccc2ccccc2c1
inactive: [2] | [4] | [5] | [6]

O[Si](c1ccccc1)(c1ccccc1)c1ccccc1
inactive: [1] | [4] | [5] | [6]

FC(F)(F)C(F)(F)C(F)(F)C(F)(F)C(F)(F)C(F)(F)C(F)(F)C(F)(F)CCS
inactive: [2] | [5] | [7]

O=C(O)C(F)(F)C(F)(F)OC(F)(F)F
not listed: [3] | [6] | [9]
inactive: all other assays above

CC(C)(C)c1ccc(OC2CCCCC2O)cc1 (stereo not given)
inactive: [2] | [8]
active: [6] 100 µM

C=CC/C=C/C/C=C/C/C=C/C
inactive: [1] | [4] | [5] | [6] | [7]

Cc1cccc(N(C)C)c1
inactive: [1] | [3] | [4] | [5] | [7]

O=C(C=Cc1ccccc1)OCC=Cc1ccccc1
inactive: [8] | [3] | [4] | [5] | [7]

Nc1ccc([N+](=O)[O-])cc1O
inactive: [2] | [4] | [5] | [6]

C=CC(=O)OCC(F)(F)C(F)(F)C(F)(F)C(F)(F)C(F)(F)C(F)(F)C(F)(F)F
inactive: [9] | [2] | [8] | [4] | [6]

COC(=O)C1CCC(C(=O)OC)CC1 (stereo not given)
inactive: [5] | [6] | [7]

CCCCCCOC(=O)c1ccccc1
inactive: [3] | [4]

O=C(OCCOCCOCCOC(=O)c1ccccc1)c1ccccc1
not listed: [6] | [8] | [9]
inactive: all other assays above

CCCCCCC(C)OC(=O)CCCCC(=O)OC(C)CCCCCC (stereo not given)
inactive: [8] | [3] | [6] | [7]

CC(CCl)OP(=O)(OC(C)CCl)OC(C)CCl (stereo not given)
inactive: [1] | [2] | [4] | [6] | [7]

COC(=O)CCC(F)(F)C(F)(F)C(F)(F)C(F)(F)F
inactive: [9] | [4] | [7]

CNC(=S)NC
not listed: [1] | [2] | [5]
inactive: all other assays above

C=C(C)C(=O)OCC(F)(F)C(F)(F)C(F)(F)C(F)(F)C(F)(F)C(F)(F)C(F)(F)F
not listed: [3] | [5] | [9]
inactive: all other assays above

C1COCCN1
not listed: [1] | [2] | [9]
inactive: all other assays above

c1ccc(-c2ccccc2-c2ccccc2)cc1
active: [6] 27.2 µM
inactive: [1] | [8]

O=P(O)(O)OCCC(F)(F)C(F)(F)C(F)(F)C(F)(F)C(F)(F)C(F)(F)F
inactive: [9] | [8] | [4] | [5] | [7]

C=CC(=O)OCC(F)(F)C(F)(F)C(F)(F)C(F)(F)COC(=O)C=C
active: [3] 240 µM
not listed: [1] | [9]
inactive: all other assays above

FC(F)(F)C(F)(F)C(F)(F)C(F)(F)C(F)(F)C(F)(F)C(F)(F)I
inactive: [9] | [2] | [4] | [5] | [7]

N=C(N)C(F)(F)C(F)(F)C(F)(F)C(F)(F)C(F)(F)C(F)(F)C(F)(F)F
inactive: [9] | [4] | [5] | [6]

— PubChem BioAssay (EPA / NIEHS)
